Sampled rows, rich in hits. Any-hit rate of the full collection: about 1.5%.
NTR1 agonist = activates human neurotensin receptor 1; P30989; NTR1-U2OS beta-arrestin-GFP spot imaging, agonist mode; 330,000 compounds, 0.17% hits; activation, % at 20 µM;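 active = activation at or above 40% of the spot to cytoplasm intensity ratio, with at least 20 cells analyzed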
Target sequence (P30989 whole entry, looked up): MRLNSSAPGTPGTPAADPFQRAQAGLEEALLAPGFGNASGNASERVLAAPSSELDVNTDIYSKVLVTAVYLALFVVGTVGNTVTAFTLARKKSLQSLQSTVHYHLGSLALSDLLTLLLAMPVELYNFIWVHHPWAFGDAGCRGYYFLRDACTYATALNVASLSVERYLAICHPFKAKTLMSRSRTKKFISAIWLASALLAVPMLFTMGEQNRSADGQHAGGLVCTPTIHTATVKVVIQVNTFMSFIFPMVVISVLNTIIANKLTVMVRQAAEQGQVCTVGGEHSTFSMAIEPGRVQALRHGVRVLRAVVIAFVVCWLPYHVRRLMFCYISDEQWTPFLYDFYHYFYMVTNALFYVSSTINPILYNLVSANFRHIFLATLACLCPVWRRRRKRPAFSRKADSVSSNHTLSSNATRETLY
CRFR2-BP ag = CRF-BP/CRF-R2 complex agonism | HEK293 CRF-R2/CRF-BP, calcium dye fluorescence (FLIPR); percent of saturating CRF peptide response | activation, % at 13.2 µM | 350,000 compounds, 0.46% hits;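 active = activation of at least 50%, plus an integration ratio under a set limit after plate pattern correction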
CRFBP-R2 block = antagonists of CRF-binding protein/CRF-R2 receptor complex. HEK293 CRF-R2/CRF-BP, CRF-induced calcium fluorescence. inhibition, % at 11.8 µM. 350,000 compounds, 0.59% hits. AID 588475;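 active = inhibition of the ligand-induced calcium signal above about 50% at the single tested concentration, limit read from the data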
V-ATPase pH = yeast V-ATPase proton transport regulation by pHLuorin. S. cerevisiae, pHLuorin cytosolic pH fluorescence. response, % at 10 µM. 350,000 compounds, 0.37% hits. AID 504577; in the data active = response mostly above about 7.3%, no sharp cut-off; inactive = mostly below about 5.4%; note: actives read high
V-ATPase pH SP = regulators of yeast V-ATPase proton transport; shares compounds with V-ATPase pH; S. cerevisiae pHLuorin cytosolic pH; response, % at 10 µM; 980 compounds, 2% hits; in the data active = response above about 24%
Numbers stand for hits; . = inactive; / = no result given.

SMILES | NTR1 agonist | CRFR2-BP ag | CRFBP-R2 block | V-ATPase pH | V-ATPase pH SP
CCC1(CC)NC(=O)N(CC(=O)OC(C)C(=O)Nc2cc([N+](=O)[O-])ccc2OC)C1=O (stereo unspecified) | . | . | . | 10.7 | .
CCCCCOc1ccc(Br)cc1CSC(=N)N | / | . | . | . | /
CCC1(CC)NC(=O)N(CC(=O)OC(C)C(=O)Nc2ccc(Cl)cn2)C1=O (stereo unspecified) | . | . | . | . | /
O=[N+]([O-])c1ccc(F)cc1OCc1nc(-c2cccs2)no1 | / | . | . | 15 | .
Nc1nc(N)c(Br)c(Nc2ccc(Cl)c(Cl)c2)n1 | / | . | . | . | /
O=C(O)/C(=C\c1cccs1)Sc1nnc(-c2ccc(F)cc2)o1 | . | . | . | . | .
CCOC(=O)c1nc2c(ccc3ccccc32)cc1C | . | . | . | . | .
Cn1c(NC(=O)c2ccc(S(=O)(=O)N3CCOCC3)cc2)cc(=O)n(C)c1=O | . | . | . | . | /
NS(=O)(=O)c1ccc(CCNC(=O)c2ccco2)cc1 | . | . | . | 11 | .
Cc1cccc(S(=O)(=O)N(C)C[C@H]2OCc3cn(nn3)CCCC(=O)N([C@H](C)CO)C[C@@H]2C)c1 | / | . | . | 4.9 | .
CCC1C(=O)C[C@H]2CCN3C(=O)CCCC1C23 (stereo partly specified) | . | . | . | . | /
CCC1Oc2ccc(C)cc2N(CC(=O)NCc2cccs2)C1=O (stereo unspecified) | . | . | . | . | /
O=C(CN1C(=O)NC2(CCCC2)C1=O)NCCc1ccc(F)cc1 | . | . | . | 11.0 | .
CC(C)(C)n1cnc(C(N)=O)c1N | . | . | . | 9.5 | .
COc1ccc(/C=N/N2C(=O)CN(C(=O)c3ccccc3)C2c2ccc(OC)cc2)cc1 (stereo unspecified) | . | . | . | . | /
O=C(NC(=S)Nc1cccc(S(=O)(=O)NC2=NCCC2)c1)c1cc(-c2ccco2)nc2ccccc12 | . | . | . | 13 | .
COc1cccc(CNC(=O)COC(=O)c2nc(Cl)c(Cl)c(Cl)c2Cl)c1 | . | . | . | . | /
O=C1C2CCCCN2C(=O)N1CCN1CCN(c2cccc(Cl)c2)CC1 (stereo unspecified) | / | . | . | 6.3 | .
C(=C\c1nnc(-c2cccs2)o1)/c1ccccc1 | . | . | . | 13 | .
O=C(c1ccccc1)c1cccs1 | . | . | . | . | /
CCOC(=O)c1ccc(NC(=O)Cn2ncc(Cl)c(Cl)c2=O)cc1 | . | . | . | . | /
CCCCCOC(=O)C1=C(C)NC(=O)NC1c1ccccc1 (stereo unspecified) | . | . | . | 11.7 | .
FC(F)(F)c1cc(C(F)(F)F)n2nc(-c3sccc3-n3cccc3)cc2n1 | . | . | . | 11.9 | .
CS(=O)(=O)N1CCCC(C(=O)Nc2ccccc2)C1 (stereo unspecified) | . | . | . | 12 | .
O=S(N1CCCCC1)C12CC3CC(CC(C3)C1)C2 (stereo unspecified) | . | . | . | 14.5 | .
SMILES | NTR1 agonist | CRFR2-BP ag | CRFBP-R2 block | V-ATPase pH | V-ATPase pH SP
C/C(=N\NC(=S)NC1CCCCC1)c1cccc(C(F)(F)F)c1 | . | . | . | 13 | .
N#C/C(=C\c1cc(Cl)cc(Cl)c1O)C(=O)NC1CCCCC1 | . | . | . | 15.3 | .
O=C(CN1CCN(c2ccc(F)cc2)CC1)N1N=CCC1c1ccccc1 (stereo unspecified) | . | . | . | . | /
CCc1nc2ccccc2c(C(=O)OCC(=O)Nc2ccc(S(=O)(=O)N3CCOCC3)cc2)c1C | . | . | . | . | /
CCC1Oc2ccccc2N(CC(=O)NCc2cccs2)C1=O (stereo unspecified) | . | . | . | 12 | .
CCN(CC)Cc1c(C(=O)N2CCc3ccccc3C2)nc2ccc(Cl)cn12 | . | . | . | . | /
O=C(COC(=O)c1ccc(F)c([N+](=O)[O-])c1)NC(=O)NCc1ccccc1 | . | . | . | . | /
CCOC(=O)C1C(=O)N(O)CC1c1cccc(Oc2ccccc2)c1 (stereo unspecified) | . | . | . | 12.5 | .
Cc1ccc(CC2CC(=O)N(c3cc(Cl)ccn3)C2=O)cc1 (stereo unspecified) | . | . | . | . | /
CC(C)(C)C(=O)CN1C(=O)NC(C)(Cc2ccc3c(c2)OCO3)C1=O (stereo unspecified) | . | . | . | . | /
O=S(=O)(c1ccc(Cl)nc1)N1CCc2ccccc21 | . | . | . | 11.8 | .
CCOC(=O)c1c(NC(=O)CN2C(=O)NC(C)(c3ccccc3)C2=O)sc(C)c1C (stereo unspecified) | . | . | . | . | /
O=C(Nc1ncccc1O)c1ccc(S(=O)(=O)NCc2ccco2)cc1 | / | . | . | . | /
CC(C)(C)c1ccc(OCC(=O)NCc2ccco2)cc1 | . | . | . | . | /
